Assay results published in PubChem BioAssay AID1159580 (chemical genetic matrix, 2015).
About 2,000 (36%) of roughly 5,500 compounds were called active. Inconclusive results (about 18%) are left out. No stated cut-off is given here; in the data, active means normalized growth mostly below about 0.91 (no sharp cut-off); inconclusive means no clear call, values can overlap the other calls; inactive means mostly above about 0.92. The list shows a part of the results.

Assay: chemical genetic growth profiling, strain panel (AID 1159580);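 further: tested at 20 µM; growth read once vehicle control cultures reached saturation at 30 °C; 1 = growth at the plate median or of vehicle wells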
Conditions: S. cerevisiae deletion strains, growth OD

Measured: normalized growth

O=C(O)COc1ccc(Cl)cc1Cl
inactive: locus YAL013W, strain DEP1, stronger effect = lower value 1.01 | locus YAL021C, strain ccr4, stronger effect = lower value 0.997 | locus YAL026C, strain drs2, stronger effect = lower value 1.01 | locus YAL030W, strain snc1, stronger effect = lower value 0.988 | locus YBL061C, strain skt5, stronger effect = lower value 0.997 | locus YBR009C, strain hhf1, stronger effect = lower value 0.992 | locus YBR021W, strain FUR4, stronger effect = lower value 1 | locus YBR023C, strain chs3, stronger effect = lower value 0.992 | locus YBR171W, strain sec66, stronger effect = lower value 1 | locus YBR229C, strain ROT2, stronger effect = lower value 0.999 | locus YBR231C, strain swc5, stronger effect = lower value 0.989 | locus YBR279W, strain paf1, stronger effect = lower value 0.992 | locus YCL011C, strain gbp2, stronger effect = lower value 1 | locus YCL016C, strain dcc1, stronger effect = lower value 0.994 | locus YCL029C, strain bik1, stronger effect = lower value 1.03 | locus YCL061C, strain MRC1, stronger effect = lower value 0.995 | locus YCL069W, strain vba3, stronger effect = lower value 1 | locus YCR088W, strain abp1, stronger effect = lower value 1 | locus YDL005C, strain med2, stronger effect = lower value 0.992 | locus YDL035C, strain GPR1, stronger effect = lower value 1.03 | locus YDL040C, strain nat1, stronger effect = lower value 0.996 | locus YDL074C, strain BRE1, stronger effect = lower value 1.05 | locus YDL101C, strain DUN1, stronger effect = lower value 0.999 | locus YDL134C, strain PPH21, stronger effect = lower value 1.02 | locus YDL185W, strain tfp1, stronger effect = lower value 1.02 | locus YDL192W, strain arf1, stronger effect = lower value 1.02 | locus YDR001C, strain nth1, stronger effect = lower value 1 | locus YDR069C, strain doa4, stronger effect = lower value 0.986 | locus YDR101C, strain arx1, stronger effect = lower value 1.02 | locus YDR137W, strain rgp1, stronger effect = lower value 1.01 | locus YDR150W, strain NUM1, stronger effect = lower value 1.01 | locus YDR159W, strain sac3, stronger effect = lower value 0.982 | locus YDR162C, strain NBP2, stronger effect = lower value 1.01 | locus YDR195W, strain ref2 0.968 | locus YDR297W, strain sur2, stronger effect = lower value 1.01 | locus YDR318W, strain mcm21, stronger effect = lower value 1.03 | locus YDR334W, strain swr1, stronger effect = lower value 1 | locus YDR335W, strain msn5, stronger effect = lower value 0.998 | locus YDR388W, stronger effect = lower value 1.02 | locus YDR392W, strain spt3, stronger effect = lower value 1 | locus YDR502C, strain sam2, stronger effect = lower value 1.02 | locus YEL003W, strain gim4, stronger effect = lower value 0.995 | locus YEL037C, strain rad23, stronger effect = lower value 1.01 | locus YEL061C, strain CIN8 (second series), stronger effect = lower value 0.989 | locus YEL061C, strain CIN8, stronger effect = lower value 1 | locus YER015W, strain faa2, stronger effect = lower value 0.997 | locus YER016W, strain bim1, stronger effect = lower value 1 | locus YER110C, stronger effect = lower value 1.02 | locus YER111C, strain swi4, stronger effect = lower value 0.977 | locus YER155C, strain BEM2 (second series), stronger effect = lower value 1.01 | locus YER155C, strain BEM2, stronger effect = lower value 1.01 | locus YER167W, strain BCK2, stronger effect = lower value 1.02 | locus YFR010W, strain ubp6, stronger effect = lower value 0.998 | locus YGL078C, strain dbp3, stronger effect = lower value 1.02 | locus YGL086W, strain mad1, stronger effect = lower value 1.01 | locus YGL167C, strain pmr1, stronger effect = lower value 1 | locus YGL173C, strain kem1, stronger effect = lower value 0.984 | locus YGL227W, strain vid30, stronger effect = lower value 0.987 | locus YGL240W, strain doc1, stronger effect = lower value 0.982 | locus YGL248W, strain PDE1, stronger effect = lower value 1.03 | locus YGL253W, strain hxk2, stronger effect = lower value 0.995 | locus YGR078C, strain PAC10, stronger effect = lower value 1.02 | locus YGR135W, strain pre9, stronger effect = lower value 1.02 | locus YGR229C, strain SMI1, stronger effect = lower value 1.04 | locus YGR252W, strain gcn5, stronger effect = lower value 1.03 | locus YHR013C, strain ard1, stronger effect = lower value 0.995 | locus YHR027C, strain rpn1, stronger effect = lower value 0.994 | locus YHR030C, strain SLT2, stronger effect = lower value 0.999 | locus YHR079C, strain IRE1 (second series), stronger effect = lower value 1.03 | locus YHR094C, strain hxt1, stronger effect = lower value 1.01 | locus YHR129C, strain ARP1, stronger effect = lower value 1 | locus YHR142W, strain chs7, stronger effect = lower value 1.01 | locus YHR200W, strain rpn10, stronger effect = lower value 1.01 | locus YIL066C, strain RNR3, stronger effect = lower value 1.02 | locus YIL073C, strain SPO22, stronger effect = lower value 1.1 | locus YIL125W, strain kgd1, stronger effect = lower value 1.03 | locus YIR030C, strain dcg1, stronger effect = lower value 1.02 | locus YJL092W, strain hpr5, stronger effect = lower value 0.987 | locus YJL095W, strain BCK1 (second series), stronger effect = lower value 0.987 | locus YJL095W, strain BCK1, stronger effect = lower value 1.02 | locus YJL115W, strain asf1, stronger effect = lower value 1 | locus YJL129C, strain trk1, stronger effect = lower value 1.02 | locus YJL134W, strain LCB3, stronger effect = lower value 1 | locus YJL154C, strain vps35, stronger effect = lower value 1 | locus YJL164C, strain tpk1, stronger effect = lower value 1 | locus YJL166W, strain qcr8, stronger effect = lower value 0.992 | locus YJL168C, strain set2, stronger effect = lower value 1.02 | locus YJL187C, strain SWE1 (second series), stronger effect = lower value 1.01 | locus YJL187C, strain SWE1, stronger effect = lower value 1
